Molecules are shown by their SMILES. Activity calls are given as the source filed them. The call rests on the fitted dose curve.

Phosphatidylinositol 5-phosphate 4-kinase type-2 beta (Homo sapiens), sequence (P78356 whole entry, looked up, canonical isoform): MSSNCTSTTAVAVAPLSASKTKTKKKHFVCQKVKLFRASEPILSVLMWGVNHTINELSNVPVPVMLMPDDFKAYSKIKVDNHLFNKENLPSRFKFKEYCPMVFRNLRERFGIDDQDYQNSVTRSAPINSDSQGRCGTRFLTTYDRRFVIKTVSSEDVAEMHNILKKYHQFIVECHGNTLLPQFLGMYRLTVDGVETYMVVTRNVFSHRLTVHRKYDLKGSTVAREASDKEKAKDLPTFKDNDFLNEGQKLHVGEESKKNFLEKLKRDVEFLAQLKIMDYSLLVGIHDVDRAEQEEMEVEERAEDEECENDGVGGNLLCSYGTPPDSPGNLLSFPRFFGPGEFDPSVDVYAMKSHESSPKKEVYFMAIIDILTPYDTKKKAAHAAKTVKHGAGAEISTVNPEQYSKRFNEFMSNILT

In this test the target is Phosphatidylinositol 5-phosphate 4-kinase type-2 beta (Homo sapiens) (UniProt P78356). The test can be described thus: qHTS for Inhibitors of PI5P4K: PI5P4K-beta 32P-ATP TLC Secondary Assay for Probe SAR. The settings on record: recombinant PI5P4K-beta, 32P-ATP TLC lipid kinase assay. An excerpt:
In addition to finding PI5P, we discovered the type II phosphatidylinositol 5-phosphate 4-kinase (PI5P4K) family (alpha, beta, gamma isoforms) that catalyze the conversion of PI5P to PI(4,5)P2. Alternatively, PI(4,5)P2 can also be synthesized through phosphatidylinositol-4-phosphate (PI4P) by the type I phosphatidylinositol 4-phosphate 5-kinases (PI4P5K). These PI5P4K enzymes therefore represent one way by which cells can regulate endogenous PI5P levels and play important roles in insulin signaling and in stress responses. […] A qHTS PI5P4K-alpha ADP-Glo assay was developed to identify specific modulators of human PI5P4K, phosphatidylinositol-5-phosphate 4-kinase (Type II PIPK). To confirm that the active compounds and their analogs were true and selective inhibitors, a secondary Thin-layer Chromatography (TLC) assays against recombinant PI5P4K-alpha, PI4P5K-alpha or PI5P4K-beta that utilize a radioactively labeled ATP were developed. The data herein is the result of the PI5P4K-beta TLC assay. […]
The kinase reaction was carried out in a total of 50 microL of kinase buffer (50 mM HEPES pH 7.4 and 10 mM MgCl2) containing 20 microM of the lipids that were suspended by sonication. […] The radiolabeled product, PI(4,5)P2, was quantified with a phosphorimager (Molecular Dynamics, STORM840, GE Healthcare, Waukesha, WI, USA).
Regarding `O=C1Nc2ccc(C(=O)c3ccco3)cc2/C1=C/c1cc(Cl)c(O)c(Cl)c1`, the Potency is 890 nM (active).

These data come from PubChem BioAssay AID743379 (National Center for Advancing Translational Sciences (NCATS), 2014).
